# Rows were chosen to be rich in hits. Some 10% of all compounds tested hit in one or more screens of this group.
# Pf growth 48h: Primary qHTS for delayed death inhibitors of the malarial parasite plastid, 48 hour incubation; P. falciparum luciferase growth in erythrocytes, 48 h; Potency, µM (top dose mostly 28.7 µM), for the others: at the highest dose activity change, negative = inhibition, most hits filed as inhibitors; 310,000 tested, 5.9% active; AID 504832, 2011; active means well fitted inhibition curve with a large enough effect; inconclusive means small, poorly fitted or top-dose-only effect, or another doubt; inactive means no such curve, though single readings can be large or run the other way; further: on the % scale 0 is the no-effect control and ±100 the full control effect
#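 Cell-based growth assay: transgenic P. falciparum expressing firefly luciferase, cultured in red cells within RPMI 1640 containing 0.5% w/v Albumax, 24 mM bicarbonate and gentamycin. A drop in luciferase activity indicates inhibition.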
# SARS PLpro yeast: qHTS of Yeast-based Assay for SARS-CoV PLP. S. cerevisiae expressing SARS-CoV PLpro, growth rescue. Potency, µM (top dose mostly 32.9 µM), without a hit: at the highest dose activity, positive = growth rescue, actives largely listed as activators. 330,000 tested, 0.19% active. AID 485353, 2010; further: 0% is about no effect; nearly all actives have a fitted effect of over 55% in size
# Pf growth 96h: Primary qHTS for delayed death inhibitors of the malarial parasite plastid, 96 hour incubation | 320,000 tested, 6.9% active | P. falciparum luciferase reporter growth, 96 h | AID 504834, 2011 | Potency, µM (doses to about 28.7 µM), inactives show top-dose activity change, negative = inhibition, most hits filed as inhibitors; active means well fitted inhibition curve with a large enough effect; inconclusive means small, poorly fitted or top-dose-only effect, or another doubt; inactive means no such curve, though single readings can be large or run the other way; further: on the % scale 0 is the no-effect control and ±100 the full control effect
#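 Readout is luminescence from an integrated firefly luciferase in P. falciparum. Red cells, 2% hematocrit and 0.05% parasitemia final, were cultured with compound through two parasite generations (96 hours) at 37 C, 5% CO2.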
# NS1 inh: qHTS Assay for Inhibitors of Influenza NS1 Protein Function; AID 2326, 2010; Potency, µM (doses to about 46.1 µM), inactives show at the top dose activity, positive = more growth; 270,000 tested, 0.4% active; further: actives are rising curves; nearly all actives have a fitted effect of over 50% in size
#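 Read-out: OD600 growth recovery of NS1-expressing budding yeast. Cells grown overnight at 30C in -URA glucose medium, washed, resuspended and diluted 1:100 in 2% galactose assay medium, pH 6.0. Same strain lacking NS1 served as positive control.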
# * hit, by the source's call; ? = inconclusive; nt = not tested or not shown; [ ] = remark or other dose. Unless noted, the call rests on the fitted dose curve. Potency means the concentration at half of the fitted maximal effect.
SMILES,Pf growth 48h,SARS PLpro yeast,Pf growth 96h,NS1 inh
COc1ccccc1C1CN=NC12CCCc1ccccc1C2=O (stereo not drawn),9.28µM*,-4.3%,16.5µM*,1.9%
CC(C)CN1CC(COCc2ccccc2)Oc2ccccc2S1(=O)=O (stereo not drawn),nt,15.4%,nt,nt
Cc1cc(C)cc(C(=O)N[C@@H](C)C(=O)N2CCC3(CC2)NCCc2[nH]cnc23)c1,2.1%,-0.1%,27.5%,-14.0%
Brc1ccccc1OCCOc1cccc2cccnc12,82.3%,-15.7%,-15.7%,-5.9%
CC(=O)Nc1ccc(NC(=O)c2ccccc2-n2cnnn2)cc1,35.4%,-5.7%,9.0%,nt
COC(=O)Cn1cc(C#N)c2ccccc21,-3.0%,-3.3%,30.0%,5.8%[9.22 µM]
COc1ccc(/C=C/C(=O)NC2CCCCCC2)cc1S(=O)(=O)N1CCOCC1,?,12.4%,9.28µM*,-0.6%
CCCCCCC(=O)N(O)C1CC(=O)N(Cc2ccccc2)C1=O (stereo not drawn),5.86µM*,-22.2%,nt,-30.7%
COc1ccc(CCNc2cc(C)[nH]c(=O)c2)cc1OC,28.7%,1.1%,3.2%,12.2%
CCN(CC)C(=O)[C@H]1CC(CC(=O)NCCC2=CCCCC2)C(=O)N2CCc3c([nH]c4ccc(OC)cc34)[C@]12C (stereo partly drawn),nt,8.7%,nt,nt
Cc1ccc(CCN2CC(C(=O)NC3CCCCC3)CC2=O)cc1 (stereo not drawn),-3.3%,0.4%,18.5%,-3.8%
CCCC[C@H]1COCCS(=O)(=O)N1Cc1ccc(Br)cc1,?,-20.4%,?,-100.8%
Cc1cc(C)cc(N2C(N)=NC(N)=NC2c2cccc(Cl)c2)c1 (stereo not drawn),1.17µM*,15.3%,5.4%,2.1%
CCOC(=O)N1CCc2c(sc3nc4n(c(=O)c23)N=C(c2ccc(OC)cc2)CS4)C1,0.465µM*,-1.0%,?,6.4%
CCC(C)NC(=O)C1(O)c2cc(Br)ccc2NC(=O)N1c1cccc(OC)c1 (stereo not drawn),7.3%[0.00184 µM],0.3%,?,0.5%
COc1ccc(CN(Cc2cccnc2)C(=S)NCCc2ccccc2)cc1OC,?,1.6%,14.7µM*,?
COc1cc2nc(CN3CCN(S(=O)(=O)c4c(F)cccc4F)CC3)[nH]c(=O)c2cc1OC,10.4µM*,6.2%,?,nt
COc1ccc(-c2nc(Cn3c(SCc4ccccc4F)nc4ccncc43)c(C)o2)cc1,nt,?,4.65µM*,8.6%
O=C1C=C(NCCOC23CC4CC(CC(C4)C2)C3)C2(CCCCC2)O1,0.0%,-0.6%,-15.6%,nt
CN1CCN(C2Cc3ccccc3Sc3ccc(Cl)cc32)CC1 (stereo not drawn),13.1µM*,nt,16.9µM*,-34.8%
COc1ccc(N2C(=O)CC(c3ccccc3)C2=O)cc1 (stereo not drawn),3.9%,0.5%,16.9%,-3.4%
COc1ccc(NC2CCCN(C(=O)c3c(C)noc3C)C2)cc1 (stereo not drawn),?,1.9%,1.85µM*,3.2%
Cc1cccc(-c2nn(-c3ccccc3)cc2C(=O)N(C)CC(=O)Nc2ccc(N3CCOCC3)cc2)c1,2.0%,-2.9%,10.8%,nt
CCCNC(=O)C(Cc1ccc(Cl)cc1)NC(=O)c1ccc(-c2ccccc2)cc1 (stereo not drawn),-11.7%,-1.4%,?,nt
O=C(Nc1cccc(S(=O)(=O)N2CCCCC2)c1)c1ccc(N2CCCC2=O)cc1,?,5.7%,?,nt
SMILES,Pf growth 48h,SARS PLpro yeast,Pf growth 96h,NS1 inh
O=C(NCc1ccco1)c1ccccc1NC(=O)C1CC(=O)N(c2ccc(Cl)cc2)C1 (stereo not drawn),-17.3%,-1.5%,7.38µM*,-19.3%
COC(=O)C(Cc1ccc(O)cc1)NC(=O)CCOc1ccc(OC)cc1 (stereo not drawn),-3.4%,3.8%,-10.0%,5.9%
CC(C)=CCC/C(C)=C/CC(C)(C)CNCCN1CCNCC1,4.65µM*,-7.1%,4.65µM*,3.5%
O=C(Cn1nc(-c2ccccc2)c2ccccc2c1=O)NN1CCOCC1,14.7µM*,1.1%,0.0%,-1.8%
O=C(NC(=S)Nc1ccccc1F)C1CCCCC1,-16.3%,?,?,-8.8%
FC(F)(F)c1cccc(OCCN2CCN(Cc3ccccc3)CC2)c1,11.9%,-33.7%,10.4µM*,5.2%
O=C(/C=C/Nc1ccc(F)c(F)c1)c1cccs1,240.9%,10.6%,10.4µM*,-21.4%
[N-]=[N+]=NC[C@H](Cc1ccccc1)N1CC[C@@H](NC(=O)OCc2ccccc2)CCC1=O,-28.6%,11.6%,?,20.7%
Cc1ccc(S(=O)(=O)NCC(=O)Nc2cccnc2)cc1C,nt,2.3%,nt,nt
Cc1cccc(-n2c(CNC(=O)c3ccc(S(=O)(=O)N(C)C)cc3)nnc2SCC(=O)Nc2ccc(F)cc2)c1,11.7µM*,-10.2%,?,-19.5%
